Holding throughout (assay): protein-binding microarray (PBM); PBM: ~300 nM protein, 6 mM HEPES pH 7.8, 80 mM KCl, 0.5 mM EDTA, 0.5 mM EGTA, 6% glycerol, 35 ng/ul poly-dIdC, 1% milk, 1 h, room temperature; Ap Aiptasia and Nv Nematostella (sea anemones) / Co Capsaspora / Aq Amphimedon (sponge) / Dm Drosophila / Hu human; RHD is the Rel homology domain; high values mean tight binding
What all share (conditions): dsDNA, one strand shown

Assay [1] has as its target T1, GST-Ap-NF-kB RHD (Exaiptasia pallida (Aiptasia), UniProt A0A913YAJ5 2-422).
T1 sequence: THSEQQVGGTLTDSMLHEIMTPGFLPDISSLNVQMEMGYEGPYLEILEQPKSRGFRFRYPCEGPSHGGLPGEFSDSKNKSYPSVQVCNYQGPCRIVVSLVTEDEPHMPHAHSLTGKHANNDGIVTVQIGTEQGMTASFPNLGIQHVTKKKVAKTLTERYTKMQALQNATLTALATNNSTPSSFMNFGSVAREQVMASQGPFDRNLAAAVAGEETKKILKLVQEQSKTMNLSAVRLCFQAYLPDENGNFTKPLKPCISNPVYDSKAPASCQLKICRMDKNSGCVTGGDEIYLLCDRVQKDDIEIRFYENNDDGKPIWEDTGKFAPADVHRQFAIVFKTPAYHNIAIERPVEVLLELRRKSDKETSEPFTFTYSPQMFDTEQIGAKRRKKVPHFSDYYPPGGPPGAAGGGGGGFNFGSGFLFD

Assay [2] deals with T2, GST-Nv-NF-kB (Cys allele) (Nematostella vectensis, UniProt E5G601 2-411).
T2 sequence: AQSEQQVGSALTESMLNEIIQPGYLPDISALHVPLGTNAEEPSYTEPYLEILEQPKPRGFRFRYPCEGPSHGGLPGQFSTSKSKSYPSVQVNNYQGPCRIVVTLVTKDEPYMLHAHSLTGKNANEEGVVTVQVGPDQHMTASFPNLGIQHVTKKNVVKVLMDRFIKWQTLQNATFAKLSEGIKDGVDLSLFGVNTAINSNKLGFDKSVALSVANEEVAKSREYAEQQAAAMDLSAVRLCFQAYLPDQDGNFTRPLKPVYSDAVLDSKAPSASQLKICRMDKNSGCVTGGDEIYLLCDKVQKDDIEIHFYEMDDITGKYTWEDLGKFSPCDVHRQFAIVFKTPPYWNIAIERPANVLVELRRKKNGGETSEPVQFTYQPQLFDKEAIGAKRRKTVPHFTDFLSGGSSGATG

Assay [3] has as its target T3, GST-Nv-NF-kB (Ser allele) (Nematostella vectensis, UniProt A7UNT2 2-411).
T3 sequence: T2 sequence with Q21R, C66S, S207N, E215Q, V217A, E225K, A268E, D399E

Assay [4] concerns the target T4, GST-Co-NF-kB (Capsaspora owczarzaki, UniProt F1ARL5 200-546).
T4 sequence: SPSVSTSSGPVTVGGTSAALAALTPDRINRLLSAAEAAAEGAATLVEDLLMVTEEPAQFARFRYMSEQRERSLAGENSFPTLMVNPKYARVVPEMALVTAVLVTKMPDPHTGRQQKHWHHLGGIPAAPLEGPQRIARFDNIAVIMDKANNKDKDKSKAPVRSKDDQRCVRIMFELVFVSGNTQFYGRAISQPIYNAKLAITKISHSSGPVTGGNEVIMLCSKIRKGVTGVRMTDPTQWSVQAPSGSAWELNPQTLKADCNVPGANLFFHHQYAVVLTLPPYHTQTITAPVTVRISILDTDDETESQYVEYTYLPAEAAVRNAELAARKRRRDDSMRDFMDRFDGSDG

In assay [5] the target is T5, GST-Dm-Relish (Drosophila melanogaster, UniProt Q94527 99-473).
T5 sequence: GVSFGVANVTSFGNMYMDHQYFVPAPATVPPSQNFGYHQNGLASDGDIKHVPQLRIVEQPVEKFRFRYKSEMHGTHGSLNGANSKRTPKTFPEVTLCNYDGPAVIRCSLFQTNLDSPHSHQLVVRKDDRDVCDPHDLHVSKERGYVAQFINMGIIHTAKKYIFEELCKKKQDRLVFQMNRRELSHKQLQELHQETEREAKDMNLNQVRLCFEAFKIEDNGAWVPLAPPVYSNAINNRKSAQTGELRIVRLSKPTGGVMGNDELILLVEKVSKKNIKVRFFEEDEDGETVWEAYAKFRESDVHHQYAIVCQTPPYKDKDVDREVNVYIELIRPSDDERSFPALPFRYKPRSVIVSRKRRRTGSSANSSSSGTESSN

Assay [6] concerns the target T6, GST-Aq-NF-kB (Amphimedon queenslandica, UniProt A9Y5G7 2-389).
T6 sequence: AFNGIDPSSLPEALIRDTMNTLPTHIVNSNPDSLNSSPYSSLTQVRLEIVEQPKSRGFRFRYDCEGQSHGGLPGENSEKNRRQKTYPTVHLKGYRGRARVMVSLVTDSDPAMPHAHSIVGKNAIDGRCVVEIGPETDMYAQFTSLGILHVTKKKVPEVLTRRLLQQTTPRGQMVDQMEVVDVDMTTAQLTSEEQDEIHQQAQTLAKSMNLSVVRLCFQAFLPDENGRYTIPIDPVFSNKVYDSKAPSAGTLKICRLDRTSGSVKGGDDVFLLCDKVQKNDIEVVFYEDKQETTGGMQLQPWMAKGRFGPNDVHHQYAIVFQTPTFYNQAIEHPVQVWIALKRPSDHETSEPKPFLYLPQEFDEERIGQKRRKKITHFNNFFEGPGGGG

Assay [7] addresses GST-Hu-p50 (Homo sapiens, UniProt P19838 7-356).

From PMC5700166 come the findings set out here.

Where a chain is given by its changes, count along the chain named.

Chain of GST-Hu-p50 (P19838 7-356): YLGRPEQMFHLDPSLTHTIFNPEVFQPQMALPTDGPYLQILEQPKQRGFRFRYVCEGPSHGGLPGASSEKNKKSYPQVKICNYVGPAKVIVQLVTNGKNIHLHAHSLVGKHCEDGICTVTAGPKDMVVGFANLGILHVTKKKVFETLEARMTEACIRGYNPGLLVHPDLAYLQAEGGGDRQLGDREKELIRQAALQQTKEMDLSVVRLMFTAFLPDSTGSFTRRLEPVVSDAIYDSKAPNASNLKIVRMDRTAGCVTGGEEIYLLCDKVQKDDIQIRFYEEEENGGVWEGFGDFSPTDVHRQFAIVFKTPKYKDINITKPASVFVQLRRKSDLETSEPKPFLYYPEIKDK

On to “CCGATTAACATCACAAATCCCCCTGATGTTAATCGGGTCTTGATTCGCTTGACGCTGCTG”, for which the binding signal in assay [1] turned out to be 8.39 z-score; in assay [2], 8.44 z-score; in assay [3], 9.23 z-score; in assay [4], 6.1 z-score; in assay [5] it was 7.73 z-score; in assay [6], 6.8 z-score. Moreover, the binding signal in assay [7] turned out to be 7.16 z-score.
With “CCGATTAACATCAGAAAGTCCCCTGATGTTAATCGGGTCTTGATTCGCTTGACGCTGCTG”, the binding signal worked out at 8.98 z-score in assay [1]; 9.38 z-score in assay [2]; 8.58 z-score in assay [3]; 3.84 z-score in assay [4]; 9.11 z-score in assay [5]; 7.8 z-score in assay [6]. For the same sequence, in assay [7], the binding signal turned out to be 7.42 z-score.
As for “CCGATTAACATCAGGGGGATAACTGATGTTAATCGGGTCTTGATTCGCTTGACGCTGCTG”, the binding signal was determined as 6.6 z-score in assay [1]; 4.96 z-score in assay [2]; 5.96 z-score in assay [3]; 6.99 z-score in assay [4]; 7.19 z-score in assay [5]; 5.34 z-score in assay [6]. The binding signal in assay [7] turned out to be 5.17 z-score.
“CCGATTAACATCAGGATTTCCCATGATGTTAATCGGGTCTTGATTCGCTTGACGCTGCTG”: the binding signal in assay [1] is 3.95 z-score; in assay [2], 5.23 z-score; in assay [3], 4.48 z-score; in assay [4] it was 3.18 z-score; in assay [5], 5.84 z-score; in assay [6], 5.27 z-score. In assay [7], this sequence gave a binding signal of 3.73 z-score.
Regarding “CCGATTAACATCAATAACCCCCCTGATGTTAATCGGGTCTTGATTCGCTTGACGCTGCTG”, the binding signal in assay [1] was 6.33 z-score; in assay [2], 5.55 z-score; in assay [3] it was 5.48 z-score; in assay [4], 4.7 z-score; in assay [5], 8.07 z-score; in assay [6], 6.46 z-score. The same sequence displayed a binding signal in assay [7] of 5.76 z-score.
“CCGATTAACATCAGGGGGGAACCTGATGTTAATCGGGTCTTGATTCGCTTGACGCTGCTG”: the binding signal came out at 7.52 z-score in assay [1]; 5.48 z-score in assay [2]; 6.89 z-score in assay [3]; 8.57 z-score in assay [4]; 5.48 z-score in assay [5]; 6.03 z-score in assay [6]. The sequence further came in with a binding signal in assay [7] of 6.02 z-score.
As for “CCGATTAACATCACAAGTTCCCCTGATGTTAATCGGGTCTTGATTCGCTTGACGCTGCTG”, the binding signal is 7.44 z-score in assay [1]; 7.71 z-score in assay [2]; 8.61 z-score in assay [3]; 7.27 z-score in assay [4]; 6.56 z-score in assay [5]; 6.21 z-score in assay [6]. The sequence also yielded a binding signal in assay [7] of 5.93 z-score.
With “CCGATTAACATCAAGTTCCCCCCTGATGTTAATCGGGTCTTGATTCGCTTGACGCTGCTG”, the binding signal is 7.37 z-score in assay [1]; 6.39 z-score in assay [2]; 7.26 z-score in assay [3]; 10.1 z-score in assay [4]; 6.95 z-score in assay [5]; 6.03 z-score in assay [6]. This sequence also registered a binding signal in assay [7] of 6.13 z-score.
As for “CCGATTAACATCAGGACATCCCCTGATGTTAATCGGGTCTTGATTCGCTTGACGCTGCTG”, the binding signal in assay [1] stood at 6.25 z-score; in assay [2], 7.54 z-score; in assay [3] it was 5.99 z-score; in assay [4], 1.88 z-score; in assay [5], 8.74 z-score; in assay [6], 7.75 z-score. This sequence showed a binding signal in assay [7] of 5.89 z-score.
With “CCGATTAACATCAGGAGCCCCCCTGATGTTAATCGGGTCTTGATTCGCTTGACGCTGCTG”, the binding signal in assay [1] came to 5.02 z-score; in assay [2] it was 3.27 z-score; in assay [3] it was 2.66 z-score; in assay [4], 2.66 z-score; in assay [5] it was 6.02 z-score; in assay [6] it was 5.04 z-score. This sequence also yielded a binding signal in assay [7] of 4.41 z-score.
Turning to “CCGATTAACATCAAGGGGATTTATGATGTTAATCGGGTCTTGATTCGCTTGACGCTGCTG”, the binding signal in assay [1] was 7.79 z-score; in assay [2], 9.15 z-score; in assay [3], 11.3 z-score; in assay [4], 3.44 z-score; in assay [5] it was 8.3 z-score; in assay [6], 6.25 z-score. Also, the binding signal in assay [7] turned out to be 7.34 z-score.
Take “CCGATTAACATCAGGGGGTGCACTGATGTTAATCGGGTCTTGATTCGCTTGACGCTGCTG”: the binding signal in assay [1] worked out at 3.65 z-score; in assay [2], 2.71 z-score; in assay [3], 3.9 z-score; in assay [4], 2.55 z-score; in assay [5], 6.6 z-score; in assay [6], 4.95 z-score. In assay [7], this sequence had a binding signal of 4.23 z-score.
